ClpP mod: qHTS Assay for Activators of ClpP; purified B. subtilis ClpP, FRET peptide cleavage, 20 min; Potency, µM (top dose mostly 57.5 µM), without a hit: at the highest dose activity change, negative = active; actives 1.9% (n = 340,000); AID 651965, 2013; active = well fitted falling curve with a large enough effect; inconclusive = small, poorly fitted or top-dose-only effect; inactive = no such curve, though single readings can be large or run the other way; also: the source files actives as falling curves though it sought activators and does not explain the sign; nearly all actives have a fitted effect of over 65% in size
Target sequence (P80244 whole entry, looked up): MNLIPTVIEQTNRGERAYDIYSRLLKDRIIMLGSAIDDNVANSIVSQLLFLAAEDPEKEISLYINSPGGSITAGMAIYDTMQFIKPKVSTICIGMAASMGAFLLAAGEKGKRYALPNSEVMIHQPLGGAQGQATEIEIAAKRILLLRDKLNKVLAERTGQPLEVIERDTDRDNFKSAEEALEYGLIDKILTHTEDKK
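FRET quenching reversal measured ClpP activation: 10 microg/mL B. subtilis ClpP at pH 8 with the FRET-FV decapeptide, read at 430 nm after 320 nm excitation. The 20-min minus 0-min signal was scaled between DMSO/no-enzyme wells and ADEP (5.8 microM final).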
Sfp PPTase inh: inhibitors of Bacillus subtilis Sfp phosphopantetheinyl transferase. Q9F4F7. Biochemical Sfp PPTase activity, qHTS. Potency, µM, for inactives: largest response in the series, negative = inhibition, hits mostly inhibitors. actives 3.5% (n = 310,000). AID 1490;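 also: the enzyme is Sfp with the accession as filed and its product quenches rhodamine fluorescence; 0% = enzyme reaction without inhibitor and -100% = no enzyme wells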
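Fluorescence-quenching assay with 15 nM Sfp, 5 uM rhodamine-CoA and 12.5 uM BHQ-2-labelled ybbR peptide in pH 7.6 Hepes/MgCl2 buffer. Enzyme was pre-incubated with compound for 15 min at room temperature. Rate was taken from the 30-min fluorescence change (525/598 nm).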
RORgamma inh: inhibitors of mouse ROR gamma transcriptional activity. P51450. Drosophila S2 Gal4-RORgamma UAS-luciferase reporter, 20 h. Potency, µM (doses to about 53.6 µM), without a hit: top-dose activity change, negative = inhibition, hits mostly inhibitors. actives 5.4% (n = 310,000); also: % is scaled to controls: 0 for no effect and ±100 for the full control effect; nearly all actives have a fitted effect of over 60% in size
Target sequence (P51450 whole entry, looked up, the tested form may be a part): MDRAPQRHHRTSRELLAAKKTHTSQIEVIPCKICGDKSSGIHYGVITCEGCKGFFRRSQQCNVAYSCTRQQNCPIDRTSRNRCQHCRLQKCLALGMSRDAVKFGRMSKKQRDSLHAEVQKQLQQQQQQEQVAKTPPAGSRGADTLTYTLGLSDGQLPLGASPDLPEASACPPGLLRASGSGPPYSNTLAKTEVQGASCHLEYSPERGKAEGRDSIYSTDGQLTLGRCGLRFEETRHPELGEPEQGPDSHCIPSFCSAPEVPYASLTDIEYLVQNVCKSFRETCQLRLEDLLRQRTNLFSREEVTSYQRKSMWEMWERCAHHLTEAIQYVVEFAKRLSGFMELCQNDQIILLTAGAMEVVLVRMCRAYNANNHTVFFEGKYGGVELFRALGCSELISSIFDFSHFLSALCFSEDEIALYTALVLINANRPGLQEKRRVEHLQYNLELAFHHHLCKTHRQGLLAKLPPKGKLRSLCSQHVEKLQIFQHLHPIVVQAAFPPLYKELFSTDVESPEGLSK
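Stably transfected Drosophila Schneider cells are the test system, with ROR gamma fused to Gal4 and luciferase under UAS control; luminescence is read after 20 hr of 700 uM copper sulfate induction at ambient temperature.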
Epigenetic derep: epigenetic control regulation, reporter derepression; murine LDR cells, GFP reporter derepression, 30 h; Potency, µM (highest dose often 53.9 µM), for the others: at the highest dose GFP activation, most hits filed as activators; actives 0.2% (n = 280,000); AID 1865; also: % of control where 0% means no effect; nearly all actives have a fitted effect of over 60% in size
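Reporter derepression read as number of fluorescent GFP-positive objects, 20-120 um in size, counted by laser-scanning cytometer. Mouse LDR line with an epigenetically silenced CMV-GFP locus; compound incubation 30 h, 37 C.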
VP16 counter: counter-screen for ROR gamma inhibitors: Gal4-VP16 reporter; Potency, µM (top dose mostly 53.6 µM), inactives show at the highest dose activity, negative = inhibition, usual class: inhibitors; actives 3.5% (n = 310,000); AID 2546; Drosophila S2 Gal4-VP16 UAS-luciferase, luminescence, 20 h;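 also: Gal4-VP16 expression switched on by copper sulfate through the metallothionein promoter; % is scaled to controls: 0 for no effect and ±100 for the full control effect; nearly all actives have a fitted effect of over 50% in size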
PINK1 modulator: modulators of PINK1 expression. PINK1 immunofluorescence, high-content cytometry, 24 h. actives 0.2% (n = 410,000). AID 624263. Potency, µM (highest dose often 76.6 µM), for the others: top-dose activation (PINK1 increase), actives largely listed as activators; active = well fitted activation curve with a large enough effect; inconclusive = small, poorly fitted or top-dose-only effect; cell line not stated here; also: % of control where 0% means no effect; nearly all actives have a fitted effect of over 65% in size
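A stable cell line was treated with compounds at 5 concentrations for 24 hours, with CCCP as control. PINK1 levels and mitochondrial localization were measured by immunofluorescence with mitochondrial, cell and nuclear markers after fixation, read by laser-scanning cytometry.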
Active calls of the source: *; ? = inconclusive; / = not tested or not shown; ! = not active in a repeat; [ ] = dose if it differs, or a comment. Rows were chosen to be rich in hits. Some 8.1% of all compounds tested hit in one or more screens of this group. Unless noted, calls follow the shape of the dose curve; as a rule, active = well fitted curve in the direction sought with a large enough effect; inconclusive = small, poorly fitted or top-dose-only effect, or another doubt; inactive = no such curve, though single readings can be large; an effect the other way counts as inactive or inconclusive. Potency is read from the fitted curve at half-maximal effect.

SMILES	ClpP mod	Sfp PPTase inh	RORgamma inh	Epigenetic derep	VP16 counter	PINK1 modulator
CCN(CC)CCCNC(=O)c1c2c(nc3ccccc13)C(=O)N(C1CCCCC1)C2	14µM*	/	/	0%	/	1%
CCCCn1c(=O)c2oc3ccccc3c2n(Cc2cccc(C)c2)c1=O	-20%	/	/	-1%	/	-1%
CCOc1ccccc1NC(=O)C(OC(=O)c1ccc(O)cc1)c1ccccc1 (stereo not drawn)	-4%	?	18µM*	0%	?	?
Cc1ccc(-c2ccc(CCC(=O)O)n2Cc2ccco2)cc1	32µM*	-18%	-1%	2%	-2%	-2%
COC(=O)c1c(SC)nc2ccccc2c1OCc1ccc(C)cc1	-5%	/	/	-3%	/	5%
CCC(Sc1nncn2c1cc1occc12)C(=O)Nc1ccc(C)c(Cl)c1 (stereo not drawn)	-3%	/	/	-1%	/	2%
NC(=S)N=Nc1c(O)n(Cc2ccccc2)c2ccccc12	4%	10%	3.2µM*	?	?	?
COC(=O)c1nc(NNC(=O)c2ccccc2)sc1-c1ccccc1	/	-4%	14µM*	/	-26%	2%
Cc1cc(C)cc(NC(=O)c2cccc(C(=O)Nc3cc(C)cc(C)c3)n2)c1	-3%	56µM*	8%	/	-4%	-2%
Cc1ccn2cc(CNC(=O)c3cccc(C(F)(F)F)c3)nc2c1	-14%	/	/	-3%	/	2%
O=C(O)C1CSC(c2coc3ccccc3c2=O)N1 (stereo not drawn)	?	45µM*	1%	-2%	?	5%
COc1cc(C=CC(=O)c2ccccc2)cc(OC)c1OC	-1%	/	/	/	/	-1%
COc1ccc(NC(=S)NC(=O)c2cccnc2)cc1	/	-2%	11µM*	/	?	1%
Cc1cc(C)nc(NC(=NCc2ccc3c(c2)OCO3)NC(=O)Nc2ccccc2)n1	-14%	-13%	-30%	4%	-13%	14µM*
O=C(COc1ccccc1)NNc1nc2ccccc2s1	0%	-3%	5µM*	-1%	11µM*	4%
O=C1CN(C(=O)COC(=O)c2ccccc2NCc2ccco2)c2ccccc2N1	25µM*	3%	10%	0%	9%	1%
CN(C)/C=C1/C=C(c2ccccc2)OC1=O	-10%	40µM*	6%	12%	-16%	6%[38.3 µM]
Cc1ccccc1OCCC(=O)Nc1ccc(F)c(Cl)c1	0%	-24%	5.6µM*	0%	4.5µM*	?
O=C(CSc1nc2ccccc2n1Cc1ccccc1)N/N=C/c1ccco1	-3%	?	-8%	-9%	9%[0.365 µM]	0%[38.3 µM]
CC(=O)N/C(=C/c1ccccc1)c1ccncc1	-17%	/	/	/	/	-1%
O=C(Nc1ccccc1)C1CCCCC1	0%	12%	17%	2%	-1%	0%[38.3 µM]
O=C1c2cnc3nc(SCc4ccc(Cl)cc4)nn3c2CC2c3ccccc3CCN12 (stereo not drawn)	32µM*	4%	-13%	-1%	-7%	0%
Nc1cccc[n+]1C(c1ccnc2ccccc12)[n+]1ccccc1N	-22%	/	/	/	/	0%
Cc1ccc(Nc2nnc(-c3ccc(C)c(S(=O)(=O)N4CCOCC4)c3)c3ccccc23)cc1	-1%	/	/	-1%	/	1%
COc1ccc2cc1Oc1ccc(cc1)C[C@H]1c3c(cc(OC)c4c3Oc3c(ccc5c3[C@H](C2)N(C)CC5)O4)CCN1C	-4%	/	/	/	/	0%
SMILES	ClpP mod	Sfp PPTase inh	RORgamma inh	Epigenetic derep	VP16 counter	PINK1 modulator
O=C(CCCCCNC(=O)c1ccccc1)N/N=C/c1ccccc1O	-9%	14%	6.3µM*	-2%	20µM*	2%
CCCc1cc(=O)[nH]c(SCC)n1	1%	-5%	12%	-1%	-1%	/
NC(=O)c1c(NC(=O)CCCn2cnc([N+](=O)[O-])n2)sc2c1CCCC2	/	7.9µM*	25%	0%	-7%	-1%
COc1ccc(OC)c(-c2cc(C(=O)Nc3cnn(Cc4ccc(Cl)cc4Cl)c3)no2)c1	44%	/	/	0%	/	4%
CSc1nc(SCC(=O)O)c2c3c(sc2n1)COC(C)(C)C3	3%	12%	19%	3%	0%	0%
Cc1ccc(C(=O)NC(=S)Nc2ccc(N3CCOCC3)cc2)c(C)c1	/	-8%	2.5µM*	-5%	25µM*	3%
CC(C)C(c1nnnn1Cc1cccs1)N1CCN(C(=O)c2ccco2)CC1 (stereo not drawn)	/	18µM*	-6%	0%	-3%	0%
Fc1ccc(CNC(=S)Nc2cccc(Cl)c2)cc1	-2%	0%	5.6µM*	0%	11µM*	?
COc1cc2nc(N(CCCN(C)C)C(=O)c3ccc(C(=O)c4ccccc4)cc3)sc2cc1OC	0%	/	/	/	/	-2%
Cn1nnnc1SCc1nc2scc(-c3ccc(Cl)cc3)c2c(=O)[nH]1	-2%	3%	-2%	?	-17%	40µM*
N#C/C(=C(/O)c1ccco1)c1nc2ccccc2[nH]1	/	15%	7.1µM*	0%	?	-1%
CCOC(=O)C1C(c2cc(OC)c(OC)c(OC)c2)NC(=S)NC1(O)C(F)(F)F (stereo not drawn)	1%	79µM*	1%	-1%	3%	-1%
CCc1ccc(S(=O)(=O)c2cn(C)c3cc(N4CCC(C)CC4)c(F)cc3c2=O)cc1	13%	/	/	0%	/	1%
COc1ccc(NS(=O)(=O)c2ccc(O)c(NC(=O)c3cc4c(C)nn(-c5ccc(F)cc5)c4s3)c2)cc1	9%	5%	?	-2%	22µM*	-1%
COC(=O)[C@@H]1C[C@H]1[C@@H](NS(=O)(=O)c1ccccc1)c1ccccc1	-2%	3%	2%	-3%	4%	0%
CCC(C)Sc1cccc(-c2nc3ccc(Cl)cn3c2NCc2ccccc2)c1 (stereo not drawn)	25µM*	/	/	/	/	?
Cc1ccc(CC(=O)Nc2cc(C)ccn2)cc1	-5%	7%	29%	/	10%	-2%
CCCCOc1cccc(C(=O)N(Cc2ccc(Cl)cc2)C2CCS(=O)(=O)C2)c1 (stereo not drawn)	-6%	/	/	-1%	/	-2%
Cc1cc(C)c(S(=O)(=O)NCCS(=O)(=O)N2CCN(c3ccccc3)CC2)c(C)c1	-6%	/	/	0%	/	0%
CC(C)c1nc(NCCO)c(C#N)c2c1CCCC2	/	-9%	21%	3%	?	-1%
C=CCn1c(COc2ccccc2)nnc1SCc1ccc(C#N)cc1	1%	6%	17%	2%	-2%	0%
CC1=C(C#N)C(c2cccnc2)C2=C(CC(C)(C)CC2=O)N1 (stereo not drawn)	14µM*	10%	27%	14%	-12%	0%

Source: PubChem BioAssay
